PubChem BioAssay (NCATS)
Where “and” joins values, the source holds several entries; their conditions need not be identical. Identical values can stand only once. Inconclusive results are not listed. Where a call stands in place of a potency, no number is given. Calls of active or inactive are those of the source. Calls follow the shape of the dose curve; as a rule, active = well fitted inhibition curve with a large enough effect; inconclusive = small, poorly fitted or top-dose-only effect; inactive = flat fitted curve, though single readings scatter.

Key:
[1] = qHTS for identification of novel therapeutic agents for treatment of microphthalmiaassociated transcription factor (MiT) renal cell carcinoma (RCC) (AID 1963991); settings: CellTiter-Glo, 48 h, stronger effect = lower value
In short: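 Three TFE3-fusion RCC cell lines (UOK109, UOK124, UOK145), 500 cells/well, were exposed to the 1912-compound MIPE 4.0 library for 48 hours at 37 C. Viability was read by CellTiter-Glo luminescence, normalised to DMSO (100%) and empty wells (0%), with 11-concentration curve fits.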

[2] = qHTS profiling for inhibitors of Plasmodium falciparum proliferation (AID 504749); also: nearly all actives have a fitted effect of over 60% in size; also: potency is read from the fitted curve at half-maximal effect; settings: P. falciparum in erythrocytes, SYBR Green DNA, 72 h
In short: (§1)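 Quantitative HTS: compounds pinned into medium, infected erythrocytes added (0.3% parasitemia, 2.5% hematocrit), 72 h culture at 37 C under 5% CO2. Saponin/Triton lysis with SYBR Green I, overnight RT, then fluorescence read.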

3D7 = experiment: as above; settings: P. falciparum in erythrocytes, SYBR Green DNA, 72 h; series mostly up to 28.7 µM
In short: as §1

ATS189 = experiment: as above; settings: P. falciparum in erythrocytes, SYBR Green DNA, 72 h; series mostly up to 28.7 µM
In short: as §1

ATS95 = experiment: as above; settings: P. falciparum in erythrocytes, SYBR Green DNA, 72 h; series mostly up to 28.7 µM
In short: as §1

C2A = experiment: as above; settings: P. falciparum in erythrocytes, SYBR Green DNA, 72 h; series mostly up to 28.7 µM
In short: as §1

CP185 = experiment: as above; settings: P. falciparum in erythrocytes, SYBR Green DNA, 72 h; series mostly up to 28.7 µM
In short: as §1

7G8 = experiment: as above; settings: P. falciparum in erythrocytes, SYBR Green DNA, 72 h; series mostly up to 28.7 µM
In short: as §1

AA1029 = experiment: as above; settings: P. falciparum in erythrocytes, SYBR Green DNA, 72 h; series mostly up to 28.7 µM
In short: as §1

AS120 = experiment: as above; settings: P. falciparum in erythrocytes, SYBR Green DNA, 72 h; series mostly up to 28.7 µM
In short: as §1

[3] = TFE3-RCC UOK109 viability, measured here: UOK109 Z-AUC
[4] = TFE3-RCC viability, measured here: UOK124 Z-AUC
[5] = TFE3-RCC viability, measured here: UOK145 Z-AUC
[6] = at 12.8 µM (top of the series), parasite line A
[7] = at 12.8 µM (top of the series), parasite line B
[8] = at 28.7 µM (top of the series), parasite line A
[9] = at 28.7 µM (top of the series), parasite line B

Compound	z-score [1, 3]	z-score [1, 4]	z-score [1, 5]	activity, negative = inhibition [2, 6]	activity, negative = inhibition [2, 7]	Potency (3D7)	Potency (ATS189)	Potency (ATS95)	Potency (C2A)	Potency (CP185)	activity, negative = inhibition [2, 8]	activity, negative = inhibition [2, 9]	Potency (7G8)	Potency (AA1029)	Potency (AS120)	Potency ([2]; parasite line A)	Potency ([2]; parasite line B)
CCn1cc(C(=O)O)c(=O)c2cc(F)c(N3CCNCC3)nc21	0.63	-0.25	0.63	-33.7% (inactive)	-38.9% (inactive)	inactive	inactive	inactive	inactive	inactive	–	–	–	–	–	–	–
C[C@]12C=CC(=O)C=C1CC[C@@H]1[C@@H]2C(=O)C[C@@]2(C)[C@H]1CC[C@]2(O)C(=O)CO	1.31	1.23	-3.21	–	–	inactive	inactive	inactive	inactive	inactive	9.08% (inactive)	14.6% (inactive)	inactive	inactive	inactive	–	–
O=P(O)(O)C(O)(Cc1cccnc1)P(=O)(O)O	0.388	0.644	0.537	–	–	inactive	inactive	inactive	inactive	inactive	11.1% (inactive)	6.62% (inactive)	inactive	inactive	inactive	–	–
CN(C)CCc1c[nH]c2ccc(CS(=O)(=O)N3CCCC3)cc12	-0.684	-0.106	0.603	–	–	inactive	inactive	inactive	inactive	inactive	-2.84% (inactive)	-4.67% (inactive)	inactive	inactive	inactive	–	–
CCCc1cc(C(N)=S)ccn1	1.43	0.537	0.979	–	–	inactive	inactive	inactive	inactive	inactive	2.28% (inactive)	5.15% (inactive)	inactive	inactive	inactive	–	–
O=c1oc2c(O)c(O)cc3c(=O)oc4c(O)c(O)cc1c4c23	1.02	0.807	0.717	–	–	1000 nM (active)	–	–	–	inactive	–	–	2820 nM (active)	inactive	1410 nM (active)	–	–
CCOC(=O)c1ccc(OC(=O)CCCCCN=C(N)N)cc1	0.377	0.137	-0.125	-3.04% (inactive)	4.29% (inactive)	–	–	inactive	inactive	inactive	–	–	3550 nM (active)	inactive	inactive	–	–
CC(C)(Sc1cc(C(C)(C)C)c(O)c(C(C)(C)C)c1)Sc1cc(C(C)(C)C)c(O)c(C(C)(C)C)c1	–	–	–	6.04% (inactive)	8.09% (inactive)	3550 nM (active)	inactive	inactive	inactive	inactive	–	–	–	inactive	inactive	–	–
COC(=O)Nc1nc2ccc(C(=O)c3ccccc3)cc2[nH]1	–	–	–	5.97% (inactive)	9.61% (inactive)	inactive	inactive	inactive	inactive	inactive	–	–	inactive	inactive	inactive	–	–
Cc1ccnc2c1NC(=O)c1cccnc1N2C1CC1	–	–	–	–	–	inactive	inactive	inactive	inactive	inactive	0.983% (inactive)	-17.2% (inactive)	–	inactive	inactive	–	–
Cc1noc(NS(=O)(=O)c2ccc(N)cc2)c1C	–	–	–	–	–	inactive	inactive	inactive	inactive	inactive	13.7% (inactive)	4.61% (inactive)	inactive	inactive	inactive	–	–
CCOC(=O)[C@H](CCc1ccccc1)N[C@H]1CS[C@H](c2cccs2)CN(CC(=O)O)C1=O	–	–	–	–	–	inactive	inactive	inactive	inactive	inactive	-33.7% (inactive)	–	–	inactive	–	–	–
CC(C)Cn1cnc2c(N)nc3ccccc3c21	–	–	–	–	–	inactive	inactive	inactive	inactive	inactive	–	-10.9% (inactive)	–	inactive	inactive	–	–
CN1CCN(c2c(F)cc3c(=O)c(C(=O)O)cn4c3c2OCN4C)CC1	–	–	–	–	–	inactive	inactive	inactive	inactive	inactive	4.43% (inactive)	17.6% (inactive)	inactive	inactive	inactive	–	–
COc1cc(NS(=O)(=O)c2ccc(N)cc2)nc(OC)n1	–	–	–	5.18% (inactive)	-3.51% (inactive)	inactive	inactive	inactive	inactive	inactive	–	–	inactive	inactive	inactive	–	–
CCCc1nc(C)c2c(=O)[nH]c(-c3cc(S(=O)(=O)N4CCN(CC)CC4)ccc3OCC)nn12	–	–	–	–	–	inactive	inactive	inactive	inactive	inactive	-13.4% (inactive)	-10.2% (inactive)	7080 nM (active)	–	–	–	–
N=C(N)c1ccc(OCCCCCOc2ccc(C(=N)N)cc2)cc1	–	–	–	–	–	1580 nM (active)	1410 nM (active)	1120 nM (active)	1260 nM (active)	1120 nM (active)	–	–	199 nM (active)	1000 nM (active)	891 nM (active)	1000 nM (active)	2240 nM (active)
CCc1c2c(nc3ccc(OC(=O)N4CCC(N5CCCCC5)CC4)cc13)-c1cc3c(c(=O)n1C2)COC(=O)[C@]3(O)CC	–	–	–	–	–	inactive	inactive	inactive	inactive	inactive	-1.15% (inactive)	–	–	inactive	inactive	–	–
CNC(=O)c1cc(Oc2ccc(NC(=O)Nc3ccc(Cl)c(C(F)(F)F)c3)cc2)ccn1	–	–	–	–	–	–	–	–	–	–	–	–	1000 nM (active)	–	10000 nM (active)	–	–
CNCC[C@H](Oc1cccc2ccccc12)c1cccs1	–	–	–	–	–	–	–	7940 nM (active)	–	–	–	–	2240 nM (active)	7080 nM (active)	11200 nM (active)	–	–
CC(C)OC(=O)C(C(=O)OC(C)C)=C1SC=CS1	–	–	–	–	–	inactive	inactive	inactive	inactive	inactive	2.72% (inactive)	16.3% (inactive)	inactive	inactive	inactive	–	–

Compound	z-score [1, 3]	z-score [1, 4]	z-score [1, 5]	activity, negative = inhibition [2, 6]	activity, negative = inhibition [2, 7]	Potency (3D7)	Potency (ATS189)	Potency (ATS95)	Potency (C2A)	Potency (CP185)	activity, negative = inhibition [2, 8]	activity, negative = inhibition [2, 9]	Potency (7G8)	Potency (AA1029)	Potency (AS120)	Potency ([2]; parasite line A)	Potency ([2]; parasite line B)
COc1cc([C@@H]2c3cc4c(cc3[C@H](O)[C@H]3COC(=O)[C@H]23)OCO4)cc(OC)c1OC	–	–	–	–	–	2240 nM (active)	3550 nM (active)	8910 nM (active)	–	–	–	–	316 nM (active)	11200 nM (active)	5010 nM (active)	8910 nM (active)	8910 nM (active)
CCCCCCNC(=O)n1cc(F)c(=O)[nH]c1=O	–	–	–	–	–	4470 nM (active)	–	–	12600 nM (active)	–	–	–	5010 nM (active)	–	–	–	–
Cc1nnc(NS(=O)(=O)c2ccc(N)cc2)s1	–	–	–	–	–	inactive	inactive	inactive	inactive	inactive	1.45% (inactive)	11.3% (inactive)	inactive	inactive	inactive	–	–
CC[C@H](C)C(=O)O[C@H]1C[C@@H](C)C=C2C=C[C@H](C)[C@H](CC[C@@H]3C[C@@H](O)CC(=O)O3)[C@H]21	–	–	–	–	–	inactive	inactive	inactive	inactive	inactive	-2.1% (inactive)	-31.4% (inactive)	inactive	inactive	inactive	–	–
S=P(N1CC1)(N1CC1)N1CC1	–	–	–	–	–	inactive	inactive	inactive	inactive	inactive	-0.685% (inactive)	-0.221% (inactive)	inactive	inactive	inactive	–	–
COC(=O)Nc1nc2ccc(Sc3ccccc3)cc2[nH]1	–	–	–	5.04% (inactive)	-0.246% (inactive)	inactive	inactive	inactive	inactive	inactive	–	–	inactive	inactive	inactive	–	–
Cc1cccc(N(C)C(=S)Oc2ccc3ccccc3c2)c1	–	–	–	-2.31% (inactive)	0.272% (inactive)	inactive	inactive	inactive	inactive	inactive	–	–	inactive	inactive	inactive	–	–
CC1=CC(=O)c2ccccc2C1=O	–	–	–	–	–	7080 nM (active)	inactive	inactive	–	inactive	-6.5% (inactive)	-23% (inactive)	10000 nM (active)	inactive	inactive	–	–
C1CCC(C(CC2CCCCN2)C2CCCCC2)CC1 (centres undefined)	–	–	–	–	–	7940 nM (active)	11200 nM (active)	11200 nM (active)	11200 nM (active)	10000 nM (active)	–	–	1260 nM (active)	11200 nM (active)	7940 nM (active)	–	8910 nM (active)
CCc1cc(C(N)=S)ccn1	–	–	–	–	–	inactive	inactive	inactive	inactive	inactive	-0.167% (inactive)	3.61% (inactive)	inactive	inactive	inactive	–	–
Cc1ncc([N+](=O)[O-])n1CCO	–	–	–	–	–	inactive	inactive	inactive	inactive	inactive	-7.64% (inactive)	6.06% (inactive)	inactive	inactive	inactive	–	–
CN1CCCC(n2nc(Cc3ccc(Cl)cc3)c3ccccc3c2=O)CC1 (centres undefined)	–	–	–	–	–	inactive	–	–	–	inactive	-9.96% (inactive)	-11.1% (inactive)	12600 nM (active)	–	–	–	–
CNC1CCCN(c2c(F)cc3c(=O)c(C(=O)O)cn(C4CC4)c3c2OC)C1 (centres undefined)	–	–	–	–	–	inactive	inactive	inactive	inactive	inactive	5.3% (inactive)	5% (inactive)	inactive	inactive	inactive	–	–
Nc1nc(N)c2nc(CNc3ccc(C(=O)NC(CCC(=O)O)C(=O)O)cc3)cnc2n1 (centres undefined)	–	–	–	–	–	inactive	inactive	inactive	inactive	inactive	3.54% (inactive)	-5.01% (inactive)	inactive	inactive	inactive	–	–
COc1ccc2cc3[n+](cc2c1OC)CCc1cc2c(cc1-3)OCO2	–	–	–	–	–	2000 nM (active)	1410 nM (active)	1120 nM (active)	1000 nM (active)	708 nM (active)	–	–	282 nM (active)	708 nM (active)	1260 nM (active)	447 nM (active)	1260 nM (active)
CNNCc1ccc(C(=O)NC(C)C)cc1	–	–	–	–	–	inactive	inactive	inactive	inactive	inactive	0.0651% (inactive)	-2.63% (inactive)	–	inactive	inactive	–	–
COc1cc(NCc2ccc3nc(N)nc(N)c3c2C)cc(OC)c1OC	–	–	–	–	–	6.3 nM (active)	282 nM (active)	631 nM (active)	631 nM (active)	562 nM (active)	–	–	79.4 nM (active)	1000 nM (active)	1000 nM (active)	3.5 nM (active)	7.1 nM (active)
Oc1c(Cl)cc(Cl)c2cccnc12	–	–	–	–	–	–	8910 nM (active)	7940 nM (active)	–	11200 nM (active)	–	–	6310 nM (active)	–	11200 nM (active)	–	10000 nM (active)
CC(=O)Oc1ccccc1C(=O)Nc1ncc([N+](=O)[O-])s1	–	–	–	–	–	–	inactive	inactive	inactive	inactive	1.42% (inactive)	8% (inactive)	10000 nM (active)	inactive	inactive	–	–
COc1cc2c(Nc3ccc(Br)cc3F)ncnc2cc1OCC1CCN(C)CC1	–	–	–	–	–	2510 nM (active)	5010 nM (active)	3550 nM (active)	3160 nM (active)	3550 nM (active)	–	–	3160 nM (active)	2820 nM (active)	3160 nM (active)	1780 nM (active)	1000 nM (active)
CC(C)NCC(O)c1ccc(NS(C)(=O)=O)cc1 (centres undefined)	–	–	–	–	–	inactive	inactive	inactive	inactive	inactive	-2.6% (inactive) and 1.55% (inactive)	9.61% (inactive) and 12.6% (inactive)	inactive	inactive	inactive	–	–
